Laboratory results from PubChem BioAssay (NCATS).
“And” between values parts separate entries of the source, which are not always exact repeats. Equal entries are not always repeated. Records with an inconclusive call do not appear. The source made the active and inactive calls. Calls come from the whole dose curve; as a rule, active = well fitted curve in the direction sought with a large enough effect; inconclusive = small, poorly fitted or top-dose-only effect, or another doubt; inactive = no such curve, though single readings can be large; an effect the other way counts as inactive or inconclusive.

Legend:
[1] = tested on: TAB109; assay: qHTS profiling for inhibitors of Plasmodium falciparum proliferation (AID 504749);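 note: 0% = DMSO vehicle and full inhibition = artemisinin control; nearly all actives have a fitted effect of over 60% in size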; conditions: P. falciparum in erythrocytes, SYBR Green DNA, 72 h; series mostly up to 28.7 µM
Outline: (§1)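 Three-day growth assay of blood-stage parasites in erythrocytes (0.3% parasitemia, 2.5% hematocrit) at 37 C, 5% CO2, quantified by SYBR Green DNA staining after overnight detergent lysis.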

[2] = tested on: TAB113; assay: as above; conditions: P. falciparum in erythrocytes, SYBR Green DNA, 72 h; series mostly up to 28.7 µM
Outline: as §1

[3] = tested on: TAB165; assay: as above; conditions: P. falciparum in erythrocytes, SYBR Green DNA, 72 h; series mostly up to 28.7 µM
Outline: as §1

[4] = tested on: W2; assay: as above; conditions: P. falciparum in erythrocytes, SYBR Green DNA, 72 h; series mostly up to 28.7 µM
Outline: as §1

[5] = tested on: CRL-7250; assay: Cytotoxic Profiling of Annotated Libraries Using Quantitative High-Throughput Screening (AID 1296008); conditions: Five cell lines viability, CellTiter-Glo ATP luminescence, 48-72 h; max response: active compounds read low; note: nearly all actives have a fitted effect of over 60% in size; for max response: % is set by controls: 0 for no effect and ±100 for the full control effect
Outline: (§2)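 Cytotoxicity was measured as CellTiter-Glo ATP luminescence, read after 10 min at room temperature. Compound treatment of the cells lasted 48 or 72 hr at 37 degrees Celsius in a qHTS format.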

[6] = tested on: HEK293; assay: as above; conditions: Five cell lines viability, CellTiter-Glo ATP luminescence, 48-72 h; max response: active compounds read low
Outline: as §2

[7] = tested on: HaCat; assay: as above; conditions: Five cell lines viability, CellTiter-Glo ATP luminescence, 48-72 h; max response: active compounds read low
Outline: as §2

[8] = tested on: KB-3-1; assay: as above; conditions: Five cell lines viability, CellTiter-Glo ATP luminescence, 48-72 h; max response: active compounds read low
Outline: as §2

[9] = tested on: NIH3T3; assay: as above; conditions: Five cell lines viability, CellTiter-Glo ATP luminescence, 48-72 h; max response: active compounds read low
Outline: as §2

[10] = tested on: HACAT; assay: qHTS assay to identify novel small-molecules to repurpose for Merkel cell carcinoma treatment (AID 1296009); conditions: MCC and control cell lines, CellTiter-Glo viability, 72 h; at 44.8 µM (top of the series) unless noted; note: nearly all actives have a fitted effect of over 60% in size; for activity change, negative = cytotoxicity: % is set by controls: 0 for no effect and ±100 for the full control effect
Outline: (§3)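 After compound transfer in DMSO, plates were kept 72 hr at 37 degree celsius. Luminescent ATP signal from CellTiter-Glo served as viability measure, normalized against DMSO and no-cell controls.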

[11] = tested on: HEK293T; assay: as above; conditions: MCC and control cell lines, CellTiter-Glo viability, 72 h; at 44.8 µM (top of the series) unless noted
Outline: as §3

[12] = tested on: MCC-13; assay: as above; conditions: MCC and control cell lines, CellTiter-Glo viability, 72 h; series mostly up to 46 µM
Outline: as §3

[13] = tested on: MCC-26; assay: as above; conditions: MCC and control cell lines, CellTiter-Glo viability, 72 h; series mostly up to 46 µM
Outline: as §3

[14] = tested on: MKL-1; assay: as above; conditions: MCC and control cell lines, CellTiter-Glo viability, 72 h; series mostly up to 46 µM
Outline: as §3

[15] = tested on: MKL-2; assay: as above; conditions: MCC and control cell lines, CellTiter-Glo viability, 72 h; series mostly up to 46 µM
Outline: as §3

[16] = tested on: UISO; assay: as above; conditions: MCC and control cell lines, CellTiter-Glo viability, 72 h; series mostly up to 46 µM
Outline: as §3

[17] = tested on: WaGa; assay: as above; conditions: MCC and control cell lines, CellTiter-Glo viability, 72 h; series mostly up to 46 µM
Outline: as §3

[18] = tested on: C33A; assay: Primary qHTS to identify gynecologic anti-cancer compounds using libraries of approved drugs and bioactive compounds (AID 1345084); conditions: Gynecologic cancer cell panel viability, ATPlite luminescence, 48 h; series mostly up to 57.5 µM; note: % is set by controls: 0 for no effect and ±100 for the full control effect; nearly all actives have a fitted effect of over 55% in size
Outline: (§4)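 48 h compound exposure at 37 C, 5% CO2; five-point qHTS. ATPlite luminescence readout of cell ATP.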

[19] = tested on: CAOV3; assay: as above; conditions: Gynecologic cancer cell panel viability, ATPlite luminescence, 48 h; series mostly up to 57.5 µM
Outline: as §4

[20] = tested on: NIH3T3; assay: qHTS assay to identify novel small-molecules to repurpose for Merkel cell carcinoma treatment (AID 1296009); conditions: MCC and control cell lines, CellTiter-Glo viability, 72 h; at 44.8 µM (top of the series) unless noted; note: nearly all actives have a fitted effect of over 60% in size; for activity change, negative = cytotoxicity: % is set by controls: 0 for no effect and ±100 for the full control effect
Outline: as §3

CC[C@@]1(c2ccccc2)NC(=O)N(C)C1=O
inactive: Potency [1] | Potency [2] | Potency [3] | Potency [4] | max response [5] -4% | outcome [6] | outcome [7] | max response [8] 31.6% | max response [9] 1.13% | outcome [10] | outcome [11] | Potency [12] | Potency [13] | Potency [14] | Potency [15] | Potency [16] | Potency [17] | Potency [18]

O=c1cc[nH]c(=S)[nH]1
inactive: Potency [1] | Potency [2] | Potency [3] | Potency [4] | max response [5] 1.22% | outcome [6] | outcome [7] | max response [8] -6.83% | max response [9] -2.25% | outcome [10] | outcome [11] | Potency [12] | Potency [13] | Potency [14] | Potency [15] | Potency [16] | Potency [17] | Potency [18] | Potency [19]

CCCCCCCCCCCCCCCCCCOCC(O)CO (centres undefined)
inactive: Potency [1] | Potency [2] | Potency [3] | Potency [4] | outcome [5] | outcome [6] | outcome [7] | max response [8] 4.03% | max response [9] 4.13% | outcome [10] | outcome [11] | Potency [12] | Potency [13] | Potency [14] | Potency [15] | Potency [16] | Potency [17] | Potency [18] | Potency [19]

Cc1ncc(COP(=O)(O)O)c(C=O)c1O
inactive: Potency [1] | Potency [2] | Potency [3] | Potency [4] | max response [5] 2.82% | outcome [6] | outcome [7] | max response [8] -1.97% | max response [9] 3.84% | outcome [10] | outcome [11] | Potency [12] | Potency [13] | Potency [14] | Potency [15] | Potency [16] | Potency [17] | Potency [18] | Potency [19]

O=C(O)Cc1sc(-c2ccccc2)nc1-c1ccc(Cl)cc1
inactive: max response [5] 3.43% | outcome [6] | outcome [7] | max response [8] -1.67% and -19.6% and -27.8% | max response [9] -0.692% | outcome [10] | outcome [11] | Potency [12] | Potency [13] | Potency [14] | Potency [15] | Potency [16] | Potency [17] | Potency [18] | Potency [19]

CCCOC(=O)c1ccccc1
inactive: Potency [1] | Potency [2] | Potency [3] | Potency [4] | max response [5] -5.05% | outcome [6] | outcome [7] | max response [8] -10.8% | max response [9] 2.42% | outcome [10] | outcome [11] | Potency [12] | Potency [13] | Potency [14] | Potency [15] | Potency [16] | Potency [17] | Potency [18] | Potency [19]

O=C(O)CC(O)C(=O)O (centres undefined)
inactive: Potency [1] | Potency [2] | Potency [3] | Potency [4] | max response [5] -10.5% | outcome [6] | outcome [7] | max response [8] 15.7% | max response [9] 4.82% | outcome [10] | outcome [11] | Potency [12] | Potency [13] | Potency [14] | Potency [15] | Potency [16] | Potency [17] | Potency [18] | Potency [19]

O=C(Oc1ccccc1C(=O)O)c1ccccc1O
inactive: Potency [1] | Potency [2] | Potency [3] | Potency [4] | max response [5] 4.21% | outcome [6] | outcome [7] | max response [8] -14.6% | outcome [9] | outcome [10] | outcome [11] | Potency [12] | Potency [13] | Potency [14] | Potency [15] | outcome [20] | Potency [16] | Potency [17] | Potency [18]

N[C@@H](CSSC[C@H](N)C(=O)O)C(=O)O
inactive: outcome [5] | outcome [6] | outcome [7] | max response [8] 4.84% | max response [9] 0.783% | outcome [10] inactive [at 0.588 µM] | outcome [11] inactive [at 0.588 µM] | activity change, negative = cytotoxicity [12] 4.94% [at 0.597 µM] | activity change, negative = cytotoxicity [13] 1% [at 0.597 µM] | activity change, negative = cytotoxicity [14] 8.58% [at 0.597 µM] | activity change, negative = cytotoxicity [15] 18.8% [at 0.597 µM] | activity change, negative = cytotoxicity [16] 9.88% [at 0.597 µM] | activity change, negative = cytotoxicity [17] 9.72% [at 0.597 µM] | activity change, negative = cytotoxicity [18] 7.09% [at 0.462 µM] | activity change, negative = cytotoxicity [19] -5.94% [at 0.462 µM]

NCCNCCNCCN
inactive: Potency [1] | Potency [2] | Potency [3] | Potency [4] | max response [5] 1.87% | outcome [6] | outcome [7] | max response [8] -5.28% | max response [9] -1.13% | outcome [10] | outcome [11] | Potency [12] | Potency [13] | Potency [14] | Potency [15] | Potency [16] | Potency [17] | Potency [18] | Potency [19]

N[C@H](C(=O)O)c1ccc(O)cc1
inactive: max response [5] 3.21% | outcome [6] | outcome [7] | max response [8] 2.74% | max response [9] -1.62% | outcome [10] inactive [at 17.4 µM] | outcome [11] inactive [at 17.4 µM] | Potency [12] | Potency [13] | Potency [14] | Potency [15] | Potency [16] | Potency [17] | Potency [18] | Potency [19]

Nc1ccc(S(=O)(=O)Nc2ccccc2)cc1
inactive: Potency [1] | Potency [2] | Potency [3] | Potency [4] | outcome [5] | outcome [6] | outcome [7] | max response [8] 8.52% | max response [9] 3.32% | outcome [10] | outcome [11] | Potency [12] | Potency [13] | Potency [14] | Potency [15] | Potency [16] | Potency [17] | Potency [18] | Potency [19]

Cc1cc2c(cc1S(N)(=O)=O)S(=O)(=O)CCC2
inactive: Potency [1] | Potency [2] | Potency [3] | Potency [4] | max response [5] -3.17% | outcome [6] | outcome [7] | max response [8] -2.22% | max response [9] -4.64% | outcome [10] | outcome [11] | Potency [12] | Potency [13] | Potency [14] | Potency [15] | Potency [16] | Potency [17] | Potency [18] | Potency [19]
